Test results reported in PubChem BioAssay (NCI).
Several values for one entry are separate records, joined by “and”; a condition that tells them apart may be missing. Equal entries are not always repeated. About 79,000 compounds went through this panel and 15% of them were active in at least one assay; those are over-represented in the sample as a whole. Activity calls are given as the source filed them. No stated cut-off is given here; in the data, active means growth inhibition above about 70%; inactive means the rest.

What was measured:
[1] = NCI Yeast Anticancer Drug Screen. Data for the mec2-1 strain (AID 157); details: S. cerevisiae mec2-1 strain, hits give high values
Outline: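 Readout is yeast growth inhibition, normalised to vehicle-treated controls, in the mec2-1 strain exposed to compound.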

[2] = NCI Yeast Anticancer Drug Screen. Data for the rad14 strain (AID 159);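 further: 0% = growth of vehicle-treated control cultures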; details: S. cerevisiae rad14 strain growth inhibition, hits give high values
Outline: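 Test compounds were applied to a repair-deficient yeast strain. Its growth was then compared with that of cultures given vehicle alone, and inhibition was expressed relative to those controls.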

[3] = NCI Yeast Anticancer Drug Screen. Data for the sgs1 mgt1 strain (AID 161);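 further: 0% = growth of cultures given vehicle only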; details: S. cerevisiae sgs1 mgt1 strain, hits give high values
Outline: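 This yeast growth screen uses a strain with defined DNA-repair lesions; compound-treated growth is compared with vehicle-treated growth.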

[4] = NCI Yeast Anticancer Drug Screen. Data for the CLN2oe strain (AID 163);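 further: 0% = growth of vehicle-only control cultures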; details: S. cerevisiae CLN2oe strain, hits give high values
Outline: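 Values reflect how much compound exposure reduced yeast growth, referenced to vehicle-exposed cells. Assay organism is a strain with a defined genetic change affecting cell-cycle control.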

[5] = NCI Yeast Anticancer Drug Screen. Data for the cln2 rad14 strain (AID 165);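 further: 0% = growth equal to vehicle treated cultures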; details: S. cerevisiae cln2 rad14 strain, hits give high values
Outline: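 Relative to vehicle controls, growth inhibition of compound-treated cln2 rad14 yeast was recorded.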

[6] = NCI Yeast Anticancer Drug Screen. Data for the bub3 strain (AID 167); details: S. cerevisiae bub3 mutant strain, hits give high values
Outline: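 Yeast carrying a defined mutation is treated with each compound, and growth is compared with that of vehicle-exposed cells to give inhibition.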

[7] = NCI Yeast Anticancer Drug Screen. Data for the wt2 strain (AID 169);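 further: 0% = growth of vehicle-treated yeast cultures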; details: S. cerevisiae wt2 strain growth inhibition, hits give high values
Outline: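 Values express reduction in yeast growth under compound treatment, referenced to vehicle-treated cells.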

[8] = NCI Yeast Anticancer Drug Screen. Data for the mlh1 strain (AID 171);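 further: 0% = growth of vehicle-treated control cultures of the same strain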; details: S. cerevisiae mlh1 strain growth inhibition, hits give high values
Outline: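 Steps: expose the defined-mutant yeast strain to compound; expose a parallel culture to vehicle; measure growth; express compound effect as inhibition relative to the vehicle culture.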

[9] = NCI Yeast Anticancer Drug Screen. Data for the mlh1 rad18 strain (AID 175); details: S. cerevisiae mlh1 rad18 strain growth inhibition, hits give high values
Outline: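 Test agents were incubated with a yeast strain of defined genotype (DNA damage repair defect). Inhibition of growth was derived by comparison with vehicle-exposed cultures.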

[10] = NCI Yeast Anticancer Drug Screen. Data for the rad18 strain (AID 177); details: S. cerevisiae rad18 mutant growth inhibition, hits give high values
Outline: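 A genetically defined yeast mutant impaired in DNA damage repair was treated with test compounds, then its growth was measured against cultures receiving vehicle alone.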

[11] = NCI Yeast Anticancer Drug Screen. Data for the rad52 strain (AID 147);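 further: 0% = growth of vehicle-treated control cultures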; details: S. cerevisiae rad52 mutant growth inhibition, hits give high values
Outline: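 Screen used a yeast mutant impaired in DNA repair. After compound exposure, growth was measured. Values reflect inhibition compared with vehicle-treated cells.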

[12] = NCI Yeast Anticancer Drug Screen. Data for the wt1 strain (AID 149);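 further: 0% = growth of vehicle-treated wt1 cultures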; details: S. cerevisiae wt1 strain (SPY 50644) growth inhibition, hits give high values
Outline: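 wt1 yeast, compound-treated; % growth inhibition vs vehicle control.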

[13] = NCI Yeast Anticancer Drug Screen. Data for the rad50EPP+ strain (AID 151);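 further: 0% = growth of vehicle-treated control cultures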; details: S. cerevisiae rad50 mutant strain, hits give high values
Outline: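 Exposing the rad50EPP+ strain to each compound, growth was compared with vehicle-only cultures to give inhibition.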

[14] = NCI Yeast Anticancer Drug Screen. Data for the mgt1 strain (AID 153); details: S. cerevisiae mgt1 mutant growth inhibition, hits give high values
Outline: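 Genetically defined yeast (mgt1) treated with compound; inhibition of growth expressed against vehicle-treated controls.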

[15] = NCI Yeast Anticancer Drug Screen. Data for the rad50 strain (AID 155);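 further: 0% = growth of vehicle-only cultures of the same strain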; details: S. cerevisiae rad50 strain growth inhibition, hits give high values
Outline: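 Genetically altered yeast (DNA repair pathway); compound treatment; growth inhibition vs vehicle ctrl.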

[16] = NCI Yeast Anticancer Drug Screen. Data for the sgs1 strain (AID 173);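 further: 0% = growth of vehicle-only control cultures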; details: S. cerevisiae sgs1 mutant, hits give high values
Outline: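 Treat defined-mutant yeast with compound; measure growth; calculate inhibition relative to vehicle-treated cells.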

[17] = at 5.0 µM (retest, dose inferred, filed as 0.5)
[18] = at 50.0 µM (retest, dose inferred, filed as 5.0)

Measured: growth inhibition

c1c(N2CCOCC2)ssc1=[N+]1CCOCC1
inactive: [1]; [17] 0% | [1]; at 11.0 µM -1% | [1]; at 33.0 µM -1% | [1]; [18] 3% | [1]; at 50.0 µM 51.1% | [1]; at 100.0 µM 1% | [2]; at 1.2 µM -1% | [2]; at 3.7 µM 0% | [2]; at 11.0 µM 3% | [2]; at 33.0 µM 1% | [2]; at 100.0 µM -2% | [3]; [17] 4% | [3]; [18] 2% | [3]; at 50.0 µM 69.1% | [4]; at 1.2 µM 0% | [4]; at 3.7 µM 4% | [4]; at 11.0 µM 3% | [4]; at 33.0 µM 2% | [4]; at 100.0 µM 0% | [5]; [17] -1% | [5]; [18] 7% | [5]; at 50.0 µM 20.7% | [6]; at 1.2 µM 0% | [6]; at 3.7 µM 0% | [6]; [17] -1% | [6]; at 11.0 µM 1% | [6]; at 33.0 µM -2% | [6]; [18] 6% | [6]; at 50.0 µM 51.5% | [6]; at 100.0 µM -2% | [7]; at 1.2 µM 0% | [7]; at 3.7 µM -1% | [7]; at 11.0 µM 0% | [7]; at 33.0 µM 0% | [7]; at 100.0 µM 1% | [8]; at 1.2 µM -1% | [8]; at 3.7 µM 0% | [8]; at 11.0 µM 0% | [8]; at 33.0 µM 0% | [8]; at 100.0 µM -5% | [9]; [17] 2% | [9]; [18] 9% | [10]; at 1.2 µM -1% | [10]; at 3.7 µM -2% | [10]; at 11.0 µM -1% | [10]; at 33.0 µM -1% | [10]; at 100.0 µM -2%
active: [9]; at 50.0 µM 82.7%

CN(C)CCSC1=Nc2ccc(Cl)cc2C(c2ccccc2Cl)=NC1
inactive: [11]; at 1.2 µM -1% | [11]; at 3.7 µM -8% | [11]; at 11.0 µM 3% | [11]; at 33.0 µM 4% | [11]; at 100.0 µM 51% | [12]; at 1.2 µM -1% | [12]; at 3.7 µM -1% | [12]; at 11.0 µM 0% | [12]; at 33.0 µM 2% | [12]; at 100.0 µM -1% | [13]; at 1.2 µM -3% | [13]; at 3.7 µM -2% | [13]; at 11.0 µM -2% | [13]; at 33.0 µM -3% | [13]; at 100.0 µM 0% | [14]; at 1.2 µM -2% | [14]; at 3.7 µM -1% | [14]; at 11.0 µM 0% | [14]; at 33.0 µM 6% | [14]; at 100.0 µM 66% | [15]; at 1.2 µM -1% | [15]; at 3.7 µM 2% | [15]; [17] 12% | [15]; at 11.0 µM 2% | [15]; at 33.0 µM 8% | [15]; [18] 47% | [15]; at 50.0 µM 61.8% and 39.5% | [15]; at 100.0 µM 51% | [1]; at 1.2 µM -2% | [1]; at 3.7 µM -2% | [1]; [17] 3% | [1]; at 11.0 µM 0% | [1]; at 33.0 µM 9% | [1]; [18] 12% | [1]; at 50.0 µM -4.25% and -24.8% | [1]; at 100.0 µM 33% | [2]; at 1.2 µM 0% | [2]; at 3.7 µM 4% | [2]; at 11.0 µM 17% | [2]; at 33.0 µM 45% | [3]; [17] 11% | [3]; [18] 47% | [3]; at 50.0 µM 50% and 24.2% | [4]; at 1.2 µM -1% | [4]; at 3.7 µM -1% | [4]; at 11.0 µM 4% | [4]; at 33.0 µM 15% | [4]; at 100.0 µM 24% | [5]; [17] 4% | [5]; [18] 8% | [5]; at 50.0 µM 15.7% and -4.25% | [6]; at 1.2 µM -1% | [6]; at 3.7 µM -3% | [6]; [17] 0% | [6]; at 11.0 µM -3% | [6]; at 33.0 µM 9% | [6]; [18] 52% | [6]; at 50.0 µM 61.9% and 10.9% | [6]; at 100.0 µM 50% | [7]; at 1.2 µM -3% | [7]; at 3.7 µM -3% | [7]; at 11.0 µM -8% | [7]; at 33.0 µM -6% | [7]; at 100.0 µM 63% | [8]; at 1.2 µM -1% | [8]; at 3.7 µM -4% | [8]; at 11.0 µM -1% | [8]; at 33.0 µM -27% | [8]; at 100.0 µM 64% | [16]; at 1.2 µM -2% | [16]; at 3.7 µM -1% | [16]; at 11.0 µM 0% | [16]; at 33.0 µM 16% | [9]; [17] 4% | [9]; [18] 28% | [9]; at 50.0 µM 40.2% and 7.1% | [10]; at 1.2 µM -2% | [10]; at 3.7 µM -1% | [10]; at 11.0 µM 6% | [10]; at 33.0 µM 15% | [10]; at 100.0 µM 47%
active: [2]; at 100.0 µM 75% | [16]; at 100.0 µM 70%

Oc1ccc2nc3ccccc3nc2c1
inactive: [11]; at 1.2 µM -1% | [11]; at 3.7 µM 4% | [11]; at 11.0 µM 24% | [11]; at 33.0 µM 64% | [12]; at 1.2 µM 1% | [12]; at 3.7 µM 6% | [12]; at 11.0 µM 21% | [12]; at 33.0 µM 26% | [13]; at 1.2 µM -1% | [13]; at 3.7 µM -2% | [13]; at 11.0 µM 23% | [14]; at 1.2 µM -2% | [14]; at 3.7 µM -5% | [14]; at 11.0 µM 10% | [14]; at 33.0 µM 43% | [15]; at 1.2 µM 2% | [15]; at 3.7 µM 5% | [15]; [17] 9% | [15]; at 11.0 µM 23% | [15]; at 33.0 µM 68% | [1]; at 1.2 µM 2% | [1]; at 3.7 µM 7% | [1]; [17] 13% | [1]; at 11.0 µM 24% | [1]; at 33.0 µM 52% | [1]; [18] 58% | [2]; at 1.2 µM 1% | [2]; at 3.7 µM 5% | [2]; at 11.0 µM 18% | [2]; at 33.0 µM 31% | [3]; [17] -3% | [3]; [18] 20% | [3]; at 50.0 µM 48.5% | [4]; at 1.2 µM 4% | [4]; at 3.7 µM 2% | [4]; at 11.0 µM 11% | [4]; at 33.0 µM 22% | [4]; at 100.0 µM 67% | [5]; [17] 19% | [5]; [18] 20% | [5]; at 50.0 µM 65.5% | [6]; at 1.2 µM 2% | [6]; at 3.7 µM 5% | [6]; [17] -8% | [6]; at 11.0 µM 29% | [6]; at 33.0 µM 46% | [6]; [18] 61% | [7]; at 1.2 µM -1% | [7]; at 3.7 µM 4% | [7]; at 11.0 µM 13% | [7]; at 33.0 µM 27% | [8]; at 1.2 µM -3% | [8]; at 3.7 µM -2% | [8]; at 11.0 µM 11% | [8]; at 33.0 µM 27% | [9]; [17] 35% | [10]; at 1.2 µM -3% | [10]; at 3.7 µM 8% | [10]; at 11.0 µM 15% | [10]; at 33.0 µM 54%
active: [11]; at 100.0 µM 95% | [12]; at 100.0 µM 72% | [13]; at 33.0 µM 77% | [13]; at 100.0 µM 96% | [14]; at 100.0 µM 80% | [15]; [18] 89% | [15]; at 50.0 µM 91.5% | [15]; at 100.0 µM 92% | [1]; at 50.0 µM 72.7% | [1]; at 100.0 µM 95% | [2]; at 100.0 µM 85% | [6]; at 50.0 µM 88% | [6]; at 100.0 µM 82% | [7]; at 100.0 µM 73% | [8]; at 100.0 µM 80% | [9]; [18] 82% | [9]; at 50.0 µM 86.8% | [10]; at 100.0 µM 91%
